High-throughput results from PubChem.
Rango dissoc inh = qHTS Assay for Inhibitors of RanGTP induced Rango (Ran-regulated importin-beta cargo) - Importin beta complex dissociation | Biochemical FRET Rango-importin beta, RanGTP-induced dissociation | Potency, µM (highest dose often 46.1 µM), inactives show at the highest dose activity change, negative = inhibition | hit rate 0.071% among 340,000; note: potency is the fitted concentration of half-maximal effect; % of control where 0% means no effect; nearly all actives have a fitted effect of over 45% in size
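Rango (0.1 uM)–importin beta (0.25 uM) complex; RanGTP-RCC1 trigger; 45 min RT; CFP/YFP FRET read.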
DRD3 agonist = qHTS of D3 Dopamine Receptor Agonist: qHTS; D3R DiscoveRx beta-arrestin cells, luminescence, 90 min; max activation, %; hit rate 0.58% among 410,000; in the data active = max activation above about 30%; note: 0% is about no effect
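Agonist-mode cell screen: cells plated at 1500/well and incubated overnight at 37 °C, then exposed to library compounds for 90 min at 37 °C. Detection reagent was added for 30–60 min at room temperature, and luminescence was read.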
Rango complex inh = qHTS Assay for Inhibitors of Rango (Ran-regulated importin-beta cargo) - Importin beta complex formation | Rango CFP/YFP FRET sensor + importin beta, 45 min | hit rate 0.031% among 340,000 | Potency, µM (doses to about 92.2 µM), without a hit: at the highest dose inhibition of complex formation | AID 540263, 2011;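 note: potency is the fitted concentration of half-maximal effect; 0% = DMSO wells and 100% = buffer wells lacking importin beta; nearly all actives have a fitted effect of over 15% in size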
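FRET biosensor Rango (snurportin 1 IBB between N-terminal EYFP and C-terminal Cerulean), 50 nM in PBS/1 mM DTT/0.02% Tween-20/0.1% BSA, preincubated 5 min RT with compound; 0.125 microM importin beta added, 45 min RT, CFP/YFP FRET ratio read.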
PTAP TSG101 blk = qHTS Assay for Iinhibitors of HIV-1 Budding by Blocking the Interaction of PTAP/TSG101; Potency, µM (highest dose often 115 µM), for the others: at the top dose activity change, negative = inhibition, actives largely listed as inhibitors; 340,000 tested, under 10 active; AID 493005, 2010; Fluorescence polarization, FITC-PTAP peptide / Tsg101 binding; Tumor susceptibility gene 101 protein (Homo sapiens), Q99816; active = well fitted inhibition curve with a large enough effect in the main read-out, with a control signal flat, not every such curve was filed as active; inconclusive = small, poorly fitted or top-dose-only effect, or effect the other way, or a change in a side signal; inactive = no such curve, though single readings can be large or run the other way; note: potency is the fitted concentration of half-maximal effect; % of control where 0% means no effect
Target sequence (Q99816 whole entry, looked up): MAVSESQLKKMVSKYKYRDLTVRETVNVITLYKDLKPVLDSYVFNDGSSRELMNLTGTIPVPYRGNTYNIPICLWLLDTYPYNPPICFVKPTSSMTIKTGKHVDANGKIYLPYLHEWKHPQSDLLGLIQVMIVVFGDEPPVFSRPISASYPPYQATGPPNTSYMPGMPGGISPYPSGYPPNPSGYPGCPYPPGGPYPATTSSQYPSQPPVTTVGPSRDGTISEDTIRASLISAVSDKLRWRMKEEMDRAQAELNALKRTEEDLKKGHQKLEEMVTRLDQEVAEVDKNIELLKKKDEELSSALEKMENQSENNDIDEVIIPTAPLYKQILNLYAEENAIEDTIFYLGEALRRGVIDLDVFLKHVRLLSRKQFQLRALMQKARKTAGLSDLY
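Compounds were pin-transferred onto Tsg101 binding domain (10 uM final) in HEPES pH 7.5 buffer, then FITC-PTAP peptide was added at 50 nM final. After 20 min at RT, polarization reported peptide displacement across a qHTS concentration series.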
MmCpn inh = Inhibitors of TCP-1 ring complex (TRiC) of Methanococcus maripaludis (MmCpn): qHTS; hit rate 0.031% among 330,000; Chaperonin Mm-Cpn (Methanococcus maripaludis); Potency, µM (series often up to 76.9 µM), for inactives: top-dose activity, negative = inhibition, hits mostly inhibitors; purified Mm-Cpn ATPase, ADP Transcreener TR-FRET; AID 504842, 2011; active = well fitted inhibition curve with a large enough effect; inconclusive = small, poorly fitted or top-dose-only effect; note: potency is the fitted concentration of half-maximal effect; % is set by controls: 0 for no effect and ±100 for the full control effect; nearly all actives have a fitted effect of over 80% in size
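Inhibition of chaperonin ATP hydrolysis is measured as reduced ADP production, detected by competitive TR-FRET in which signal falls with ADP. Final enzyme 25 nM and ATP 10 uM, reacted 30 min at 37°C.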
DRD3 antagonist = qHTS of D3 Dopamine Receptor Antagonist: qHTS | D(3) dopamine receptor (Homo sapiens), P35462 | D3R cells, DiscoveRx beta-arrestin luminescence, antagonist mode; active compounds read low | hit rate 2.5% among 360,000 | max response, negative = inhibition, % | AID 652054, 2013; in the data active = max response below about -50%; inconclusive = no clear call, values can overlap the other calls; note: % is set by controls: 0 for no effect and ±100 for the full control effect
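Cells expressing the human receptor were seeded at 1500 cells/well, incubated overnight at 37 degrees C in 5% CO2, then exposed to library compounds with dopamine controls for 90 minutes at 37 degrees C before luminescent detection.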
Numbers without * were called inactive; ? = inconclusive; nt = no result given. A selection: hits, their analogues and other compounds. The true share with any hit is near 2.9%. Unless noted, calls come from the whole dose curve.

SMILES | Rango dissoc inh | DRD3 agonist | Rango complex inh | PTAP TSG101 blk | MmCpn inh | DRD3 antagonist
CC(CN1CCCC1)OC(=O)c1ccc(Cl)cc1Cl (stereo unspecified) | -12% | -20 | -1% | -7% | 1% | -80*
CCc1ccc(-c2cc(C)no2)cc1S(=O)(=O)Nc1cc(C)on1 | -2% | -24 | 0% | 4% | 3% | -75*
CCN(CC)C(=O)[C@H]1CC(CC(=O)NCCCn2ccnc2)C(=O)N2CCc3c([nH]c4ccc(OC)cc34)[C@]12C (stereo partly specified) | 30% | 28 | 0% | 1% | -1% | 2
O=C(CCCn1c(=O)c2sccc2n(Cc2cccc(Cl)c2)c1=O)NCc1ccc2c(c1)OCO2 | nt | -5 | nt | nt | nt | nt
O=C(CCN1CCCO1)N1CCCC(Nc2cccc(F)c2)C1 (stereo unspecified) | nt | 1 | nt | nt | nt | 21
C=CC(=O)O | nt | -9 | nt | nt | nt | nt
N#C/C(=C\c1cc([N+](=O)[O-])c(N2CCOCC2)cc1N1CCOCC1)c1nc2ccccc2[nH]1 | -18% | -2 | -1% | -4% | 1% | -79*
COc1ccc(-c2ccc(-c3noc(-c4ccco4)n3)c(OC)n2)cc1 | ? | 37* | ? | 5% | -5% | 28
Cc1ccc(OCc2nn3c(-c4n[nH]c5c4CCC5)nnc3s2)cc1 | nt | nt | nt | nt | 0% | nt
COC(=O)CSc1nc(N2CCOCC2)c2c(c1C#N)CC(C)(C)OC2 | 3% | -8 | -5% | -4% | 0% | 14
Cc1nnc(SCC(=O)N2CC(=O)Nc3ccccc32)n1Cc1ccccc1 | 12% | -6 | -1% | -4% | -2% | -66*
CCc1cccc(-n2c(=O)c3cccnc3n2CC(=O)Nc2ccccc2C(=O)OC)c1 | nt | -10 | nt | nt | nt | nt
COc1cc(OC)cc(-c2c(C#Cc3ccsc3)c3cc(-c4ccc(CN5CCOCC5)cc4)ccc3n2C)c1 | -3% | 6 | ? | -1% | -30% | 44
O=c1c(=O)n(-c2ccc(F)c(F)c2)ccn1Cc1ccc(F)cc1Cl | nt | 1 | nt | nt | nt | nt
CN(C)CCNC(=O)c1cc2c(s1)-c1ccccc1OC2 | 8% | -13 | -2% | -2% | -10% | -81*
O=c1c2c3c(sc2n(CCN2CCCCC2)c(=O)n1Cc1ccco1)CCCCC3 | -2% | -46 | 7% | -1% | 0% | -93*
O=C1C=C(O)c2cccc(O)c2C1=O | -10% | -19 | -4% | -2% | 2% | -28
COCCCNC(=S)NC1CC2CCCC(C1)N2Cc1ccco1 (stereo unspecified) | 3% | -14 | 0% | -8% | -1% | -150*
Cc1cc(C(=O)COC(=O)C2=NNC(=O)CC2)c(C)n1-c1cccc(C(F)(F)F)c1 | -12% | 41* | 3% | -4% | -2% | 20
CCCCN(C)C(=O)c1oc2ccc(S(=O)(=O)N3CCCCCC3)cc2c1C | 7% | -6 | 5% | nt | -3% | -75*
CCCc1cc(C(=O)Nc2ccc(F)c(Cl)c2)no1 | 1% | -19 | -1% | -6% | -10% | -51*
Cc1ccc(S(=O)(=O)Nc2ccccc2C=Nc2cccc(C)c2C)cc1 | 7.3µM* | 6 | ? | -3% | -4% | 2
Cc1cc(C(=O)O)ccc1NCc1cccnc1 | 7% | 2 | -3% | -1% | 0% | 11
CCCN(CCC)CCCNC(=O)c1cc2c(-c3ccc(OC)c(OC)c3)nn(C)c2s1 | 14% | -15 | -1% | -6% | 1% | -92*
CCCOc1ccc(OCCOCCN2CCc3ccccc3C2)cc1 | -4% | -3 | 5% | -1% | 1% | -70*
SMILES | Rango dissoc inh | DRD3 agonist | Rango complex inh | PTAP TSG101 blk | MmCpn inh | DRD3 antagonist
CCCCCCN1CCN(C2CN(C3CCCCC3)S(=O)(=O)C2)CC1 (stereo unspecified) | nt | -14 | nt | nt | nt | -117*
Cc1ccc(NCc2nnc(SCCN3CCCCC3)n2CC2CCCO2)c(C)c1 (stereo unspecified) | 9% | 2 | -7% | -4% | -1% | -54*
O=[N+]([O-])c1cccc(-c2noc3c2-c2nc(Cc4cccc5ccccc45)sc2CC3)c1 | 0% | -5 | 3% | -6% | 0% | 24
O=C(Nn1c(O)c(C=C2N=c3ccccc3=N2)sc1=S)c1cccc(Cl)c1 | -12% | -22 | -3% | -8% | -15% | -53*
CCc1cc2c(cc3c(=O)n(CC(=O)NC4CCC(C)CC4)ncn32)s1 (stereo unspecified) | nt | 4 | nt | nt | nt | nt
O=C(Nc1ccc2c(c1)OCCO2)N1CCN(c2ccccc2)CC1 | -4% | -2 | 2% | -1% | 1% | -52*
CSc1ncc(Cl)c(C(=O)Nc2c(C(=O)c3ccc(Cl)cc3)oc3ccccc23)n1 | nt | 4 | nt | nt | nt | nt
O=C(Nc1ccc(F)c(Cl)c1)C1CCCN(c2ncnc3onc(-c4ccc(F)cc4)c23)C1 (stereo unspecified) | nt | -9 | nt | nt | nt | nt
Cc1ccc(CCNC(=O)c2cc(-c3ccncc3)nc3ccc(S(=O)(=O)N4CCOCC4)cc23)cc1 | 11% | 3 | 0% | -2% | -2% | 8
O=C(Nc1nc(-c2ccc(S(=O)(=O)N3CCCCCC3)cc2)cs1)c1ccccc1 | -2% | 14 | -3% | -4% | 35µM* | 16
O=C(Nc1nc2n(n1)C(c1ccccc1)C=C(c1ccccc1)N2)c1ccc(Cl)c([N+](=O)[O-])c1 (stereo unspecified) | nt | -15 | nt | nt | nt | nt
N#CCc1ccc(OCCCN2CCC(C(O)(c3ccccc3)c3ccccc3)CC2)cc1 | nt | -18 | nt | nt | nt | -68*
Cc1ccc(NC(=O)c2cnc(SCC(=O)N3CCCc4ccccc43)n(C)c2=O)cc1 | nt | -3 | nt | nt | nt | nt
CN(NS(C)(=O)=O)c1c(C#N)c(C(F)(F)F)nn1C | -12% | 4 | 0% | 1% | 1% | -10
O=C1CCN(CCc2ccccc2)CCN1CCSc1ccc(Br)cc1 | -5% | -39 | 0% | nt | 1% | 0
COc1ccccc1CN1CCc2c([nH]c3ccccc23)C1 | -16% | -6 | 0% | 0% | -2% | -90*
CC1(C)[C@H]2CC[C@]1(C)[C@H](O)C2 | nt | -8 | nt | nt | nt | nt
Cc1cccc(C(=O)O[C@@H]2[C@H](Cc3ccccc3)NS(=O)(=O)[C@H]3C[C@@H]4C=C[C@]23O4)c1 | 44% | 52* | -3% | -3% | 0% | -6
CCc1ccc(S(=O)(=O)NCCOc2cccc3cccnc23)cc1 | 1% | 4 | -2% | -4% | 1% | -6
COc1ccc(OCC(=O)N2CCc3ccccc3C2)cc1 | 19% | -4 | 1% | 0% | -2% | -19
